High-throughput results (PubChem)
This is a sample that favours compounds with a hit; in the whole collection about 3.8% have one here.
HSF1 inhib = HSF1 inhibitors in luciferase reporter cells, primary screen, cell-based, NIH3T3, luminescence. NIH3T3-HGL HSE-luciferase, MG132-induced, luminescence 8 h; active compounds read low. activity change, negative = inhibition, % at 7.5 µM (by protocol). actives 0.77% (n = 300,000). AID 2098, 2009;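 active = more than half of replicate wells show activity change below -50%, luminescence cut by over half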;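 note: luciferase reports HSF-1 transcriptional activity via heat shock element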
MITF act = activators of MITF-driven TRPM1 promoter reporter, primary screen, cell-based, SK-MEL-5, luciferase, single point; SK-MEL-5 TRPM1-promoter luciferase, 24 h; % of positive control, neutral wells = 0; activation, % at 12.5 µM; actives 0.75% (n = 300,000);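 active = mean activation of at least 80% with every replicate also reaching 80%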
Wnt bcat act = Wnt/beta-catenin pathway activators, primary screen, cell-based, plate reader, single point; actives 1.2% (n = 300,000); Wnt/beta-catenin reporter cell assay, activator; activation, % at 9.35 µM; in the data active = activation above about 30%, passing the limit was not always enough
HSF1 activator = HSF-1 activators, primary screen, NIH3T3-HGL cells, MG132 stress, luminescence, single point; actives 1.7% (n = 300,000); activation, % at 9 µM; NIH3T3-HGL HSF-1 luciferase reporter, 8 h; 100% = twice DMSO control signal; AID 504408, 2011;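 active = mean replicate activation of at least 50% with a set share of replicates each reaching 50%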
esBAF inh = Bmi1 luciferase reporter increase in mESCs, primary screen, esBAF inhibitor project, mouse ES cells, Bmi1 luciferase knock-in, single point; 24 h; 100% = twice the neutral-well signal; reporter increase, % at 12.5 µM; actives 2% (n = 350,000); in the data active = activation above about 40%;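 note: a rise in the Bmi1 reporter signal indicates esBAF inhibition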
Large screens that a line does not name were inactive.

COC(=O)c1ccc2nc(NC(=O)C3CCCCC3)sc2c1	none (no result: esBAF inh)
O=C(Nc1ccc2nc(-c3cccs3)[nH]c2c1)c1ccco1	MITF act 103, esBAF inh 83 (no result: Wnt bcat act)
CN(C(=O)c1ccco1)c1nc2c(s1)CCCC2	HSF1 activator 62
CNc1nc(-c2ccc([N+](=O)[O-])cc2)cs1	MITF act 90, esBAF inh 45
CO[C@@H]1CN(C)C(=O)c2cc(NS(=O)(=O)c3ccccc3C)ccc2OC[C@@H](C)N(C)C[C@H]1C	none (no result: HSF1 inhib, MITF act, Wnt bcat act, HSF1 activator)
O=C(C[C@@H]1CC[C@@H]2[C@H](COC[C@H](O)CN2C(=O)Nc2ccc(Cl)c(Cl)c2)O1)NCc1ccc(F)cc1	none (no result: HSF1 inhib, MITF act, Wnt bcat act, HSF1 activator)
COCCCN=C1NN=C(c2cc(C)n(-c3ccccc3F)c2C)CS1	none (no result: esBAF inh)
CCN(CCCNC(=O)CNC(=O)c1nn(-c2ccc(OC)cc2OC)c(=O)c2ccccc12)c1cccc(C)c1	HSF1 activator 60.6 (no result: esBAF inh)
Cc1cc(C)nc(N/N=C/c2cc3c(cc2[N+](=O)[O-])OCO3)n1	Wnt bcat act 56 (no result: esBAF inh)
CCCCOC(=O)CCc1c(C)n[nH]c1C	HSF1 activator 63.0 (no result: MITF act, esBAF inh)
CN1CCN(S(=O)(=O)c2ccc(NN)nc2)CC1	Wnt bcat act 57 (no result: HSF1 inhib, HSF1 activator)
O=C1/C(=C\c2cccnc2)CCc2ccccc21	none
Cc1ccc(S(=O)(=O)NCC(c2ccccc2)N2CCN(c3ccc(F)cc3)CC2)cc1 (stereo unspecified)	MITF act inconclusive, HSF1 activator 54
C[C@H]1CN([C@@H](C)CO)C(=O)c2cc(NC(=O)CCC(F)(F)F)ccc2O[C@H]1CN(C)Cc1ccc2c(c1)OCO2	none (no result: HSF1 inhib, MITF act, Wnt bcat act, HSF1 activator)
O=S(=O)(Cc1nc2ccccc2s1)c1ccccc1	HSF1 activator 59, esBAF inh 57
CN1CCN(c2ccc(CNC(=O)c3cc4ccccc4o3)cc2)CC1	none (no result: esBAF inh)
COC(=O)CSc1nc2ccccc2o1	none
O=C(Nc1ccccc1)[C@@H]1[C@@H](CO)[C@@H]2Cn3c(cccc3=O)[C@@H]2N1CC1CC1	none (no result: HSF1 inhib, MITF act, Wnt bcat act, HSF1 activator)
Cc1ccc(C)c(NC(=O)c2ccccc2NC(=O)C2CCCO2)c1 (stereo unspecified)	Wnt bcat act 60 (no result: esBAF inh)
O=C(Nc1ccccc1)Nc1nnc(-c2ccccc2)s1	Wnt bcat act 33, esBAF inh 51 (no result: MITF act)
CCOC(=O)c1c(NC(=O)c2cc(C)oc2C)sc(C(=O)Nc2ccc(Cl)cc2)c1C	Wnt bcat act 42, esBAF inh inconclusive
CC(=O)NC1CCC(OC(=O)Nc2ccccc2)CC1 (stereo unspecified)	esBAF inh 53.1 (no result: HSF1 inhib, HSF1 activator)
C[C@@H]1CN([C@@H](C)CO)C(=O)c2cccc(NC(=O)c3nc4ccccc4s3)c2O[C@@H]1CN(C)S(=O)(=O)c1cccs1	none (no result: HSF1 inhib, MITF act, Wnt bcat act, HSF1 activator)
N#C/C(=C\c1ccc(-c2ccc(C(=O)O)cc2)o1)C(=O)Nc1ccc(F)cc1	none
CCOC(=O)c1c(C)[nH]c(C)c1C(=O)COC(=O)c1cccc(C)c1O	none (no result: Wnt bcat act)
O=C(NCC[C@@H]1CC[C@H](NC(=O)c2cnccn2)[C@H](CO)O1)Nc1ccc(Cl)cc1	none (no result: HSF1 inhib, MITF act, Wnt bcat act, HSF1 activator)
O=C(COC(=O)c1ccc(O)cc1O)N=c1sccn1Cc1ccccc1Cl	none
CC(/C=C/c1ccc2c(c1)OCO2)=N/NC(=O)c1cccnc1	none (no result: esBAF inh)
Cc1[nH]c2ccccc2c1/C=N/Nc1nc2ccccc2[nH]1	Wnt bcat act 98, HSF1 activator 403 (no result: MITF act, esBAF inh)
Cc1cn(Cc2ccccc2Cn2cc(C)c(=O)[nH]c2=O)c(=O)[nH]c1=O	HSF1 activator 71 (no result: MITF act, esBAF inh)
O=C(Nc1ccc(O)cc1)c1ccc(NC(=O)c2cccs2)cc1	HSF1 activator 65
CCOC(=O)c1cc(-c2ccccc2C)nn1Cc1cc(C)no1	esBAF inh 46 (no result: HSF1 inhib, HSF1 activator)
Cc1ccc(C(=O)NNC(=O)CCn2nnc3ccccc32)cc1	none
COc1ccc(-n2nc([N+](=O)[O-])c(=NCc3cccnc3)n2O)cc1	none
O=C(/C=C/c1ccc([N+](=O)[O-])cc1)c1cccs1	none
COc1ccc(-c2cn(Cc3ccc(C(=O)c4ccccc4)cc3)nn2)cc1	Wnt bcat act inconclusive (no result: MITF act, esBAF inh)
COc1cc(NC(=O)CC(C)C)ccc1NC(=O)c1ccco1	HSF1 activator 54
Cc1ccccc1-c1nc(-c2ccc(NC(=O)c3cccs3)cc2)no1	esBAF inh 51
COc1ccc(-n2nc([N+](=O)[O-])c(=NCc3ccco3)n2O)cc1	Wnt bcat act 43
COc1cc(SC)ccc1C(=O)Nc1ccncc1	none (no result: esBAF inh)
Cc1nnc(SCC(=O)c2ccc(Br)cc2)s1	HSF1 activator 67 (no result: esBAF inh)
Clc1ccc(Nc2ccc(Cl)nn2)cc1	HSF1 inhib -54.5 (no result: MITF act, esBAF inh)
COCC(=O)Nc1ccc2c(c1)[C@H]1C[C@@H](CC(=O)NCc3ccccc3F)O[C@@H](CO)[C@H]1O2	none (no result: HSF1 inhib, MITF act, Wnt bcat act, HSF1 activator)
COc1cccc(S(=O)(=O)N[C@@H]2CC[C@H](CC(=O)NCc3ccncc3)O[C@@H]2CO)c1	none (no result: HSF1 inhib, MITF act, Wnt bcat act, HSF1 activator)
C[C@@H]1CN([C@@H](C)CO)C(=O)Cc2cc(NS(=O)(=O)c3ccc(Cl)cc3)ccc2O[C@@H]1CN(C)S(=O)(=O)c1ccc(F)cc1	none (no result: HSF1 inhib, MITF act, Wnt bcat act, HSF1 activator)
COc1ccc(NC(=O)c2cc([N+](=O)[O-])ccc2O)cc1	HSF1 inhib -73.5 (no result: esBAF inh)
C[C@H](NC(=O)C[C@@H]1CC[C@H](NC(=O)C2CC2)[C@H](CO)O1)c1ccccc1	none (no result: HSF1 inhib, MITF act, Wnt bcat act, HSF1 activator)
Cc1occc1C(=O)N/N=C/C(Br)=C/c1ccccc1	HSF1 activator 314
O=C(Nc1cccc(C2=NCCN2)c1)Nc1cccc(C2=NCCN2)c1	esBAF inh 45 (no result: HSF1 inhib, HSF1 activator)
COCCNC(=O)C(=O)N/N=C/c1cccs1	none (no result: esBAF inh)
C[C@@H]1CCCCO[C@@H](CN(C)S(C)(=O)=O)[C@@H](C)CN([C@@H](C)CO)C(=O)c2cc(N(C)C)ccc2O1	none (no result: HSF1 inhib, MITF act, Wnt bcat act, HSF1 activator)
O=[N+]([O-])c1cc(-c2cnc3ccccc3n2)ccc1Oc1ccc(Br)cc1	esBAF inh 44.2 (no result: MITF act, Wnt bcat act)
O=C(CCS(=O)(=O)c1ccccc1)NCCS(=O)(=O)c1ccccc1	none (no result: esBAF inh)
CCC(=O)Nc1ccc2c(c1)C(=O)N(C)C[C@H](OC)[C@H](C)CN(Cc1cncnc1)[C@H](C)CO2	none (no result: HSF1 inhib, MITF act, Wnt bcat act, HSF1 activator)
Cc1ccc(-n2cc(CNCCN3CCOC3=O)c(-c3cccc(C)c3)n2)cc1	HSF1 activator 69.0 (no result: esBAF inh)
O=C(Nc1nnc(-c2ccccc2F)s1)c1cccnc1	esBAF inh 60
C=CCn1c(O)c(N=Nc2ccccc2O)c2ccccc21	none (no result: HSF1 inhib, HSF1 activator)
Cc1nc2ccccc2n1CC(O)COc1ccc(Br)cc1 (stereo unspecified)	none (no result: esBAF inh)
O=C(CSc1ccccc1)NCCc1ccc(F)cc1	none (no result: MITF act)
COC(=O)c1cc(S(=O)(=O)NCc2ccc(F)cc2)cn1C	HSF1 inhib -52.7
FC(F)(F)c1ccc(Sc2nnc(-c3cccs3)n2CC2CCCO2)nc1 (stereo unspecified)	HSF1 activator 58
